Results as given in ChEMBL document CHEMBL3988442, “University of Dundee, Small-Polar-MMV Screening Library” (2021).
For some of these results: Measured potencies and affinities stand elsewhere.

Assays:
Design in all cases: scale not given: direction of the effect not stated beside the values
[1] = target: Protein translocase subunit SecA (Escherichia coli (strain K12)) (UniProt P10408); test: Assay to Identify E. coli SecA ATPase Inhibitors; format: functional; conditions: 30 µM
[2] = target: T1, Ubiquitin-activating enzyme e1, putative (Leishmania donovani (strain BPK282A1)) (UniProt E9BSI1); test: Leishmania donovani Ubiquitin Activating Enzyme (LdE1); format: functional; conditions: 30 µM
T1 sequence (whole entry): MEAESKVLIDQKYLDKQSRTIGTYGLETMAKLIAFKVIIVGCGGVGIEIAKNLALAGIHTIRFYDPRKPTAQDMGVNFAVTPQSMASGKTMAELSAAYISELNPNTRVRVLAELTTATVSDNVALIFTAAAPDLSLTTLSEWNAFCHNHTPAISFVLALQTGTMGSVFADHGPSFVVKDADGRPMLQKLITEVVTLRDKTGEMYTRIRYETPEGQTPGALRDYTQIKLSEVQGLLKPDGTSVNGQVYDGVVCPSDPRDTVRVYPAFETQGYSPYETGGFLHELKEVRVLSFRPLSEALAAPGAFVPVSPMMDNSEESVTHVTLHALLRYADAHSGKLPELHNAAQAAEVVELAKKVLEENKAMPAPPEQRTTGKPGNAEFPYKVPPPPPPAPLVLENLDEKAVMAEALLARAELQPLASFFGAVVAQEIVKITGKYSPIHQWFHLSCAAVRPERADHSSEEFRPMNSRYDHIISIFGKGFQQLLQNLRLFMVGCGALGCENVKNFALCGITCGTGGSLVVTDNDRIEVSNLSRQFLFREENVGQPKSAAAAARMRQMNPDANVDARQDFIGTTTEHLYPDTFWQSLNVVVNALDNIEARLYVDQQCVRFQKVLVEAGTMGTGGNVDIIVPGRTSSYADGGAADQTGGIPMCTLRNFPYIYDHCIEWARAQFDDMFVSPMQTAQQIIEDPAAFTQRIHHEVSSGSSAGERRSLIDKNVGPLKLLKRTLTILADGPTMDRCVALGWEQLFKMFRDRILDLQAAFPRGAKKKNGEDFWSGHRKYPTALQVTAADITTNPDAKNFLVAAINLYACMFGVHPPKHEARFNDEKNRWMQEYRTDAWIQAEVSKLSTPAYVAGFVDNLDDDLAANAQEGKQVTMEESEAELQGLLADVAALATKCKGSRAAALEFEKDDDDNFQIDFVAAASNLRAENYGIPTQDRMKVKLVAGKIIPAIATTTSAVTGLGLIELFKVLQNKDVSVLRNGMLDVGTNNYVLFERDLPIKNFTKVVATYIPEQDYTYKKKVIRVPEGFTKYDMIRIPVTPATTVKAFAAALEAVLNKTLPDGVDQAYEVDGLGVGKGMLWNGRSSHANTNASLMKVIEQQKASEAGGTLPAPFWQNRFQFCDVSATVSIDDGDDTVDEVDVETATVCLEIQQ

[3] = target: AMP-activated protein kinase, AMPK (Homo sapiens) (UniProt P54646+O43741+P54619+Q9UGJ0+Q9Y478+Q13131+Q9UGI9); test: AMP-dependent Kinase enzyme assay. An in vitro enzyme assay that detects ADP turnover that is directly proportional to AMPK activity. This uses naive AMPK that is activated during the assay with MK-8722; format: functional; conditions: 30 µM
[4] = target: Sialic acid-binding Ig-like lectin 9 (Homo sapiens) (UniProt Q9Y336); test: Hs-Siglec9 ALPHAscreen SOP 20170721; conditions: 10 µM
Trypanosoma cruzi = test: Trypanosoma cruzi phosphomannomutase and mannose-1-phosphate guanylyltransferase assay; format: functional; conditions: 10 µM
[5] = target: T2, Arginase-2, mitochondrial (Homo sapiens) (UniProt P78540); test: in vitro enzyme assay to detect the production of urea directly proportional to the activity of Arginase II; format: functional; conditions: 33.3 µM; further: in the data most compounds retested in dose-response had high values
T2 sequence (whole entry): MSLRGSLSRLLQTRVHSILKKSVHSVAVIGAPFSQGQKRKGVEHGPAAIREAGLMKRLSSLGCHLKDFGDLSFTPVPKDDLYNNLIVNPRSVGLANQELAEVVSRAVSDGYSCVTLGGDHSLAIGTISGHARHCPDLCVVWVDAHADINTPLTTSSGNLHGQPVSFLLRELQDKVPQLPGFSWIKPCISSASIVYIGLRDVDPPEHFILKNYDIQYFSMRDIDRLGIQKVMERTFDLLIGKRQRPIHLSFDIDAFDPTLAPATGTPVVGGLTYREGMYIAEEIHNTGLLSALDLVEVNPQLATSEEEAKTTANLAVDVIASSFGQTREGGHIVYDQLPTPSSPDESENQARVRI

[6] = target: T3, Proteasome subunit beta (Trypanosoma cruzi) (UniProt O96673); test: Trypanosoma cruzi proteasome chymotrypsin-like activity (TcProtChymo) assay.; further: in the data most compounds retested in dose-response had high values; format: functional; conditions: 9.37 µM
T3 sequence (whole entry): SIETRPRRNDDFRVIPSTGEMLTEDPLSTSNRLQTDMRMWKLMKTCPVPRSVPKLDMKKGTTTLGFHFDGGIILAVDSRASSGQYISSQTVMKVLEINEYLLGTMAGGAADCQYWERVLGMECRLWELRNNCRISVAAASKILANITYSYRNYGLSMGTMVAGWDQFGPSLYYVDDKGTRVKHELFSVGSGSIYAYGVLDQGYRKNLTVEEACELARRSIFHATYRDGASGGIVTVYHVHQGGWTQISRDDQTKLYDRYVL

Homo sapiens = species: Homo sapiens; test: To identify inhibition of the IFN signalling (Jak-Stat) pathway via expression of an eGFP reporter gene under the control of an IFN-stimulated response element (ISRE) containing MxA promoter.; format: functional; conditions: 30 µM
[7] = target: T4, Tyrosyl-tRNA synthetase, putative (Trypanosoma cruzi (strain CL Brener)) (UniProt Q4DSP6); test: Trypanosoma cruzi tyrosyl tRNA synthetase (TcYRS) _High Tyrosine SOP; format: functional; conditions: 30 µM; further: in the data most compounds retested in dose-response had high values
T4 sequence (whole entry): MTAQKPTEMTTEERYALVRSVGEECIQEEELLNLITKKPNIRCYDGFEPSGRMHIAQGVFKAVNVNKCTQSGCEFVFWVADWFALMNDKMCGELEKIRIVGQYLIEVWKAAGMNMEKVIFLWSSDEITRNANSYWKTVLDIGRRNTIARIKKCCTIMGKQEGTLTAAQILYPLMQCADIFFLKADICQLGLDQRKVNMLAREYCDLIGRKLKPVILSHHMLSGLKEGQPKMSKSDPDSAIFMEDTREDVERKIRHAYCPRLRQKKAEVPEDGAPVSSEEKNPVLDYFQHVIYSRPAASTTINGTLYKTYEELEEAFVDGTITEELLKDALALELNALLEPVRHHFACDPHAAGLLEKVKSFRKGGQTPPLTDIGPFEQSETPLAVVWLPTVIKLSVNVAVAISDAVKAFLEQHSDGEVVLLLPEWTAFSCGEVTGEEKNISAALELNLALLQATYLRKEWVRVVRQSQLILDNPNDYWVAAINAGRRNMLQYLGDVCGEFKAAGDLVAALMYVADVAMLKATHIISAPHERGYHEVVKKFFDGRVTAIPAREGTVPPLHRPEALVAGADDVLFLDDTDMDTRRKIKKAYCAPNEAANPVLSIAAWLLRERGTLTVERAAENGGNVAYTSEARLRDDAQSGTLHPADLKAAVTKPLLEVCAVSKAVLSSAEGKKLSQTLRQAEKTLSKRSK

[8] = target: T4, Tyrosyl-tRNA synthetase, putative (Trypanosoma cruzi (strain CL Brener)); test: Trypanosoma cruzi tyrosyl tRNA synthetase (TcYRS) SOP; format: functional; conditions: 30 µM
[9] = target: Chromo domain-containing protein 1 (Saccharomyces cerevisiae (strain ATCC 204508 / S288c) (Baker's yeast)) (UniProt P32657); test: ScCHD-1 Enzyme Inhibition Assay; format: functional; conditions: 30 µM; further: in the data most compounds retested in dose-response had high values
Sequence of Chromo domain-containing protein 1 (Saccharomyces cerevisiae (strain ATCC 204508 / S288c) (Baker's yeast)) (P32657 whole entry, the tested form may be a part): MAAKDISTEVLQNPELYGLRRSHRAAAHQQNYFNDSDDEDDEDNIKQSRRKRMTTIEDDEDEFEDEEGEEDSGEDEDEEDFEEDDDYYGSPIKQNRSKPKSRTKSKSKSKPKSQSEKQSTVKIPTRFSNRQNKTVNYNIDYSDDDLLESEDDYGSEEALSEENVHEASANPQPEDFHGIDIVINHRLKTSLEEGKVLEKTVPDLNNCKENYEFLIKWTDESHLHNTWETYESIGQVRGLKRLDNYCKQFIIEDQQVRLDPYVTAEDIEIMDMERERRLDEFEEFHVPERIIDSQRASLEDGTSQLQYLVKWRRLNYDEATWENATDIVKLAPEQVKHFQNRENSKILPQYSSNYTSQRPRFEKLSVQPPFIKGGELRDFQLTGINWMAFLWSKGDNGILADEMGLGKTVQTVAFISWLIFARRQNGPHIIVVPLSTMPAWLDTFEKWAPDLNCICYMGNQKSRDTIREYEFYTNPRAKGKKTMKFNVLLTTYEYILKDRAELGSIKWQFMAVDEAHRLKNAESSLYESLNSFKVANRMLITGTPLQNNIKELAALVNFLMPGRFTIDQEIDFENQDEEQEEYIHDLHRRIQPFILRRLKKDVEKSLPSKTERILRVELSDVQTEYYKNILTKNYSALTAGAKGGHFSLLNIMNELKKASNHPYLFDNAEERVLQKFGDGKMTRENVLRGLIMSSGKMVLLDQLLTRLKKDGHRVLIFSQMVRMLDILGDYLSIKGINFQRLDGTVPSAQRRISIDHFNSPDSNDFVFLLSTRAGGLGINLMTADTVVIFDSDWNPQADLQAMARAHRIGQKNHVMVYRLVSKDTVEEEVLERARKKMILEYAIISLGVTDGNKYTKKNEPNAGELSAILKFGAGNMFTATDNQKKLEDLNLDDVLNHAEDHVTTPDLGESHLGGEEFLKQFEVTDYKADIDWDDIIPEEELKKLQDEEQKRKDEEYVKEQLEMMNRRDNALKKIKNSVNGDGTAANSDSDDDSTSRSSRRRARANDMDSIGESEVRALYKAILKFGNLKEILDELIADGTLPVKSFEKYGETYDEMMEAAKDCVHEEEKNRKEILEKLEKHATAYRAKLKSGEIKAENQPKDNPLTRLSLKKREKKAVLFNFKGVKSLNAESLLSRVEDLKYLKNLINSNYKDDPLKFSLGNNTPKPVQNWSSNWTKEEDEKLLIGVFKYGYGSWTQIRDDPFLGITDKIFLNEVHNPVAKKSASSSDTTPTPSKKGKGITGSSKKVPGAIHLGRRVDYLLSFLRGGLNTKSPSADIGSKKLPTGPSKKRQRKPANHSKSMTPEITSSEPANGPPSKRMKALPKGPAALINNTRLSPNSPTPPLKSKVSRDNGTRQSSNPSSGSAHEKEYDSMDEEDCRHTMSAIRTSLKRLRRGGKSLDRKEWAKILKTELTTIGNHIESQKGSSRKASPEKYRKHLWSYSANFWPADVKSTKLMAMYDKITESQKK

Sequence of Sialic acid-binding Ig-like lectin 9 (Homo sapiens) (Q9Y336 whole entry): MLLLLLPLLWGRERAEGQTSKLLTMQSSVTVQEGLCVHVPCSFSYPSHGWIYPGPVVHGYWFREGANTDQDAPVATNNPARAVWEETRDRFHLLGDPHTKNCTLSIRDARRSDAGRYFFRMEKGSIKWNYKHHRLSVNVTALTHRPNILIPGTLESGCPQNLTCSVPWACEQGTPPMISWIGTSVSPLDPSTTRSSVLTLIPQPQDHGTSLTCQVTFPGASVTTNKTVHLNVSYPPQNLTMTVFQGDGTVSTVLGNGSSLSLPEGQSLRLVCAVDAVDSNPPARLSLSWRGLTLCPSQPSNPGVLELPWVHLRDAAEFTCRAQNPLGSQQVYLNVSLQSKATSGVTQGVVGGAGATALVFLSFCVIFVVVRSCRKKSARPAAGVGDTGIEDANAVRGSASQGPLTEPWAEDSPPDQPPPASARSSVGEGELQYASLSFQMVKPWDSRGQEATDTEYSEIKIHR
Sequence of Protein translocase subunit SecA (Escherichia coli (strain K12)) (P10408 whole entry): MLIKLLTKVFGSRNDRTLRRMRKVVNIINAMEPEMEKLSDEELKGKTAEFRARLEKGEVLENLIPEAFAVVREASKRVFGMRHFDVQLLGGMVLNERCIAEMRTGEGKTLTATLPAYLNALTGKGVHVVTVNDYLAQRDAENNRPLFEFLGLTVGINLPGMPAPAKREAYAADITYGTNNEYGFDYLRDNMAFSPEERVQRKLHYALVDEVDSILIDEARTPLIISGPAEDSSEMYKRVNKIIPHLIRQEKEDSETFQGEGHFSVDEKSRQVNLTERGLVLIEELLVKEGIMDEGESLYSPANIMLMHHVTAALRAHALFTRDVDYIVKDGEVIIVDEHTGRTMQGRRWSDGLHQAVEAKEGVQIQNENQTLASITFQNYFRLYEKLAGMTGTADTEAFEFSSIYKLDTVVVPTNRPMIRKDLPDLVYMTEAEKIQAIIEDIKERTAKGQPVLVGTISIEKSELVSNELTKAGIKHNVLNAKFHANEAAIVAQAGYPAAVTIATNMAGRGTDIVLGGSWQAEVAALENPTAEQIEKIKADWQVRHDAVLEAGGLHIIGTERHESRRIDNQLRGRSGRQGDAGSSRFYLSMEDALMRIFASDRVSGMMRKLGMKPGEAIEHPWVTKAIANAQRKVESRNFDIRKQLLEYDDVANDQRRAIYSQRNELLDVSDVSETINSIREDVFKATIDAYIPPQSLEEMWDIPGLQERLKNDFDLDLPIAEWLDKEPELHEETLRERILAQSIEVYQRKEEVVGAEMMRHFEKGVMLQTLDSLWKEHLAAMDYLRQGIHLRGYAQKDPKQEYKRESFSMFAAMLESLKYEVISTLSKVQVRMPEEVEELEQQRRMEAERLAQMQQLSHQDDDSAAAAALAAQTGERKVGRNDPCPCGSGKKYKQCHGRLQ

Row | Structure (SMILES) | Percent Effect [1] [%] | Percent Effect [2] [%] | Percent Effect [3] [%] | Percent Effect [4] [%] | Percent Effect (Trypanosoma cruzi) [%] | Percent Effect [5] [%] | Percent Effect [6] [%] | Percent Effect (Homo sapiens) [%] | Percent Effect [7] [%] | Percent Effect [8] [%] | Percent Effect [9] [%]
1 | NC(=O)c1ccc(S(=O)(=O)NC2CCN(Cc3ccccc3)C2=O)cc1 (stereo not drawn) | -3.79 | 17.7 | 9.8 | 5.49 | 0.472 | -3.42 | 0.901 | 2.7 | 5.42 | 11.4 | -6.86
2 | O=C(NCCn1ccnc1)c1ccn(-c2cccc(F)c2)n1 | -6.24 | 15.8 | -0.288 | -5.43 | -11.1 | -0.719 | 2.28 | -0.954 | 0.493 | 3.7 | -2.98
3 | CC(=O)N1CCN(Cc2nnc(C(C)(C)C)o2)CC1 | 0.446 | 5.41 | -5.16 | -0.469 | -0.772 | 2.86 | 14.3 | 7.35 | 1.59 | 9.76 | -3.99
4 | O=C(NCC1CCN(C(=O)c2ccoc2)CC1)c1ccccc1Br | -6.61 | 5.48 | 3.13 | -5.78 | -4.7 | -0.455 | 15.6 | -0.0227 | 3.23 | 5 | -4.05
5 | O=C(CSc1nncs1)N1CCN(Cc2ccc(Cl)s2)CC1 | -2.74 | 5.48 | 4.99 | 1.5 | 5.88 | 0 | 18.1 | 16.3 | 4.3 | 12.5 | -13.2
6 | COc1ccc(NC(C)C(=O)N2CCN(Cc3ccccc3)CC2)cn1 (stereo not drawn) | -0.598 | -2.74 | -258 | -6.68 | -0.783 | 3.18 | -6.21 | 4.99 | 1.07 | 0 | -0.618
7 | CC(C(=O)NCc1ccc(N2CCNC(=O)C2)cc1)n1cncn1 (stereo not drawn) | -6.76 | 26 | -36.6 | 17.6 | 8.24 | 1.42 | 5.57 | 14.6 | 5.83 | 21.9 | -12.2
8 | Cc1ccc(S(=O)(=O)NC2CC2)cc1C | 1.16 | -1.39 | -6.59 | 11.8 | 0.875 | 20.3 | 0 | 28.3 | -1.05 | 0 | 0.926
